From PubChem BioAssay (EPA / NIEHS)
Records with an inconclusive call do not appear. Active and inactive are the calls of the source. Rule for the calls, unless noted: active = hit-call score of the fitted dose curve at least 0.9, where 1 is the maximum; inactive = score below 0.9.

How the values were obtained:
[1] = ATG_DR4_LXR_CIS: Attagene CIS-FACTORIAL HepG2 Assay for human Liver X Receptor (LXR), DR4 submotif (AID 2282929); settings: HepG2 Attagene DR4 cis-reporter, mRNA transcription; actives raise or lower the signal
Method in brief: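 The endpoint is DR4-element-driven reporter transcripts after 24 h chemical exposure of transfected HepG2 cells. These were measured via RT-PCR and capillary electrophoresis, and gain or loss of signal was fitted relative to DMSO controls.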

[2] = molecular target: Transcription factor E2F1 (Homo sapiens) (UniProt Q01094); assay: ATG_E2F_CIS: Attagene CIS-FACTORIAL HepG2 Assay for human E2F Transcription Factor 1 (AID 2282935); settings: HepG2 Attagene cis-reporter, E2F reporter RNA transcripts; actives raise or lower the signal
Sequence of Transcription factor E2F1 (Homo sapiens) (Q01094 whole entry, looked up): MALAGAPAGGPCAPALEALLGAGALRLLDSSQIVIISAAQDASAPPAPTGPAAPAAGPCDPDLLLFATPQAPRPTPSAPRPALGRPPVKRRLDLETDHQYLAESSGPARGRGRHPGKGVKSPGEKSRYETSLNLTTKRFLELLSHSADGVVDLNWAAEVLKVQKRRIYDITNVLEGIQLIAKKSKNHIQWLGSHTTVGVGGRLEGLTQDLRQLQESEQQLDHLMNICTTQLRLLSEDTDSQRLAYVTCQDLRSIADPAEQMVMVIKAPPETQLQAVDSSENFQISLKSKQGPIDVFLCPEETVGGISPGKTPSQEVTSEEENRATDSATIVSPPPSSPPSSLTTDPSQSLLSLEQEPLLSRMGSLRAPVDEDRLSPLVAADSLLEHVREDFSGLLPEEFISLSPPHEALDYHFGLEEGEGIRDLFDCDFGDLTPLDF
Method in brief: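 First, HepG2 cells were transfected with reporter transcription units. Next, they were dosed for 24 h. Then RNA was isolated, converted to cDNA, PCR-amplified, FAM-labeled, HpaI-digested and analyzed by capillary electrophoresis.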

[3] = ATG_GRE_CIS: Attagene CIS-FACTORIAL HepG2 Assay for human Glucocorticoid Response Elements (GRE) (AID 2282947); settings: HepG2 GRE cis-reporter, Attagene multiplex mRNA; actives raise or lower the signal
Method in brief: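 Cells (HepG2) bearing transfected cis-promoter reporter transcription units were treated with chemical for 24 hours. Reporter mRNA was measured via RT-PCR with capillary electrophoresis, and activity was fitted in both directions relative to DMSO.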

[4] = molecular target: Hypoxia-inducible factor 1-alpha (Homo sapiens) (UniProt Q16665); assay: ATG_HIF1a_CIS: Attagene CIS-FACTORIAL HepG2 Assay for human Hypoxia Inducible Factor 1 (HIF1A) (AID 2282951); settings: HepG2 Attagene cis-factorial HIF1a reporter transcription; actives raise or lower the signal
Sequence of Hypoxia-inducible factor 1-alpha (Homo sapiens) (Q16665 whole entry, looked up): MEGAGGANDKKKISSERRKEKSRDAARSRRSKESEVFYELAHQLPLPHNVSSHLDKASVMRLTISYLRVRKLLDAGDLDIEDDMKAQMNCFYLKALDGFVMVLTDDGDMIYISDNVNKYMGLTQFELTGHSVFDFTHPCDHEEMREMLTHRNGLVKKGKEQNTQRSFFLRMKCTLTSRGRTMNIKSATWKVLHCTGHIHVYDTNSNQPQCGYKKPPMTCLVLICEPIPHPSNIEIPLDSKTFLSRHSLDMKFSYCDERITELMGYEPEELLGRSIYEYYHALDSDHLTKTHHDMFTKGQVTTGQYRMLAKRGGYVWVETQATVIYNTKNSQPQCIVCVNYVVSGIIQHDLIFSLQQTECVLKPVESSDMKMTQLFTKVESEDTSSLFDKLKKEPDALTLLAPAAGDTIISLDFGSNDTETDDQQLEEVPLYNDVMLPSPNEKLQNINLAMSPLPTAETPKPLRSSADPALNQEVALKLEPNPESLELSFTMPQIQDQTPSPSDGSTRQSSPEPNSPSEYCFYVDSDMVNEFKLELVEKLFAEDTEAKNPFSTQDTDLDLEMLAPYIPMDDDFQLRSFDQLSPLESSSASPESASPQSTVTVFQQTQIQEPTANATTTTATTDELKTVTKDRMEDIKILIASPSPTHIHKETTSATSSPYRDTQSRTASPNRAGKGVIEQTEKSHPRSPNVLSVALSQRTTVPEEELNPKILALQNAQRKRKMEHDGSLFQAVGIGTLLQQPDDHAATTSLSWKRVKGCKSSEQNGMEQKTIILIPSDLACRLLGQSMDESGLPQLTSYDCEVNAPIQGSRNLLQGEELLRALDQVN
Method in brief: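 Activity is fitted in both directions relative to DMSO. Reporter transcripts are read by RT-PCR, fluorescent primer extension and capillary electrophoresis after 24 h chemical treatment. The cells are HepG2 carrying transiently transfected cis-element-driven reporter units responding to endogenous factors.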

[5] = molecular target: Hepatocyte nuclear factor 6 (Homo sapiens) (UniProt Q9UBC0); assay: ATG_HNF6_CIS: Attagene CIS-FACTORIAL HepG2 Assay for human Hepatocyte Nuclear Factor 6 (HNF6) (AID 2282952); settings: HepG2 Attagene cis-factorial HNF6 reporter transcription; actives raise or lower the signal
Sequence of Hepatocyte nuclear factor 6 (Homo sapiens) (Q9UBC0 whole entry, looked up, the tested form may be a part): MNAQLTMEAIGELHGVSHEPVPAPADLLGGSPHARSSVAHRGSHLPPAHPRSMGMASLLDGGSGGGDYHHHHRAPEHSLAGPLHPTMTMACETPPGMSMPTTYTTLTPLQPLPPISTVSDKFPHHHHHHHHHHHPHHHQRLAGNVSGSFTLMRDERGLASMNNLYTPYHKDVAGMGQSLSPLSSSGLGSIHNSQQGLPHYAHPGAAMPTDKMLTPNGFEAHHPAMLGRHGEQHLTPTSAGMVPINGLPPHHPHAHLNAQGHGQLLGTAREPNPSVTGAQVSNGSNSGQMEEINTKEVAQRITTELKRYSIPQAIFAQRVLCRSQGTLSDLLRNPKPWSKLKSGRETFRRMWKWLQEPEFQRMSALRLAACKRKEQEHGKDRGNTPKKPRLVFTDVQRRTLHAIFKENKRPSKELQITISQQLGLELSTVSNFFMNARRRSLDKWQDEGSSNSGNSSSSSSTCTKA
Method in brief: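 Using cis-element reporters in HepG2 liver cells, the assay tracks endogenous factor-driven transcription 24 h post-dosing. Signal comes from 6-FAM-labelled, HpaI-digested RT-PCR fragments, with gain or loss scored against DMSO.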

[6] = molecular target: Heat shock factor protein 1 (Homo sapiens) (UniProt Q00613); assay: ATG_HSE_CIS: Attagene CIS-FACTORIAL HepG2 Assay for human Heat Shock Transcription Factor 1 (HSE) (AID 2282953); settings: HepG2 HSE cis-reporter, Attagene RNA transcription; actives raise or lower the signal
Sequence of Heat shock factor protein 1 (Homo sapiens) (Q00613 whole entry, looked up): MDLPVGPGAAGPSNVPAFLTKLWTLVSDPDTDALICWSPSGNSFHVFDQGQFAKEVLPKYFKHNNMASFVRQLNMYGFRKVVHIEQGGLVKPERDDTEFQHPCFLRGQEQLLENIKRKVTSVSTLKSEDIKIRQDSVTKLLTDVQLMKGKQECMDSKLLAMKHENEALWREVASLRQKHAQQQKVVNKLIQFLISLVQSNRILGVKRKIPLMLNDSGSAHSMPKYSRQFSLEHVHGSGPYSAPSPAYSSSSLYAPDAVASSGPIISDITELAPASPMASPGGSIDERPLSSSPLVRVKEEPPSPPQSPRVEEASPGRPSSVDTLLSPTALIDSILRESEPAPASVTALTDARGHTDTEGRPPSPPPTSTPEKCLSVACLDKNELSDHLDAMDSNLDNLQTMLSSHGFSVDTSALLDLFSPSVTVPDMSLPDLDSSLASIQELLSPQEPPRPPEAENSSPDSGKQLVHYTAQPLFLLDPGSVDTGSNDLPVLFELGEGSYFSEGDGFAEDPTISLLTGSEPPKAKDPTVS
Method in brief: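 Endogenous transcription factor activity in transiently transfected HepG2, read as reporter mRNA by RT-PCR with fluorescent capillary electrophoresis after 24 h. Gain or loss of signal fitted versus DMSO baseline.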

[7] = ATG_TA_CIS: Attagene CIS-FACTORIAL HepG2 Assay for human TA Basal Promoter (AID 2282964); settings: HepG2 Attagene CIS-factorial TA basal promoter reporter; actives raise or lower the signal
Method in brief: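 Background-control readout: TA basal promoter reporter mRNA, fitted in both directions relative to DMSO. Measured by RT-PCR and capillary electrophoresis 24 hours after treating HepG2 human liver cells transiently carrying multiplexed cis-regulated reporter constructs.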

[8] = ATG_TCF_b_cat_CIS: Attagene CIS-FACTORIAL HepG2 Assay for human T-Cell-Factor with beta-catenin (TCF/b-cat) (AID 2282965); settings: HepG2 TCF/beta-catenin cis-reporter transcription, actives raise or lower the signal
Method in brief: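 HepG2 cells transiently transfected with multiple cis-promoter-regulated reporter transcription units, so endogenous transcription factor activity is measured. Reporter mRNA read 24 hours after dosing by RT-PCR, fluorescent labelling and capillary electrophoresis; bidirectional fitting against DMSO.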

[9] = ATG_TGFb_CIS: Attagene CIS-FACTORIAL HepG2 Assay for human Transforming Growth Factor (TGF) (AID 2282967); settings: HepG2 Attagene CIS TGFb reporter, mRNA transcription; actives raise or lower the signal
Method in brief: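 Endogenous TGFB1-linked transcription factor activity read as reporter mRNA via RT-PCR and capillary electrophoresis, 24 h after dosing transiently transfected HepG2 cells. Gain or loss of signal fitted relative to DMSO.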

[10] = molecular target: Transcriptional activator Myb (Homo sapiens) (UniProt P10242); assay: ATG_Myb_CIS: Attagene CIS-FACTORIAL HepG2 Assay for human Myeloblastosis (Myb) Proto-Oncogene Transcription Factor (AID 2282986); settings: HepG2 Attagene CIS-FACTORIAL Myb reporter transcription; actives raise or lower the signal
Sequence of Transcriptional activator Myb (Homo sapiens) (P10242 whole entry, looked up): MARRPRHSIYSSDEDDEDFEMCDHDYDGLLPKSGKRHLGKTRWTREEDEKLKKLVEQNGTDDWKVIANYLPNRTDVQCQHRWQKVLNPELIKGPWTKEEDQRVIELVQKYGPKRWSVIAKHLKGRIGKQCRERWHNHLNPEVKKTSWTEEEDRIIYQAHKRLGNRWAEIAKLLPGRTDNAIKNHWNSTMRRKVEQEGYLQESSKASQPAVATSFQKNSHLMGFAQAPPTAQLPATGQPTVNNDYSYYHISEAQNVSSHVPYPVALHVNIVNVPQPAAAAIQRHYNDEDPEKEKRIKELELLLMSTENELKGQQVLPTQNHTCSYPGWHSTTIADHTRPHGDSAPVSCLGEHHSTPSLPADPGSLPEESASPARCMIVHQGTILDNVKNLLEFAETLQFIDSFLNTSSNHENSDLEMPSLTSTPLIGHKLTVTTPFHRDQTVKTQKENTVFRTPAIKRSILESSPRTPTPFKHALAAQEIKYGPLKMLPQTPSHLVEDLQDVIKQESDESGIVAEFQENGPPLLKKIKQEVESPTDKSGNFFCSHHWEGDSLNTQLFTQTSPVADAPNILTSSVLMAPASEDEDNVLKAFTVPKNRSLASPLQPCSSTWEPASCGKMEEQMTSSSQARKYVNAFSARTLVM
Method in brief: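 Reporter mRNA is quantified by RT-PCR and capillary electrophoresis 24 h after dosing HepG2 cells transfected with cis-regulated reporter units, which track endogenous transcription factor activity. Gain and loss of signal are fitted versus DMSO baseline.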

[11] = molecular target: Nuclear respiratory factor 1 (Homo sapiens) (UniProt Q16656); assay: ATG_NRF1_CIS: Attagene CIS-FACTORIAL HepG2 Assay for human Nuclear Respiratory Factor 1 (NRF1) Orphan Gene (AID 2282987); settings: HepG2 NRF1 cis-element reporter, Attagene multiplex; actives raise or lower the signal
Sequence of Nuclear respiratory factor 1 (Homo sapiens) (Q16656 whole entry, looked up): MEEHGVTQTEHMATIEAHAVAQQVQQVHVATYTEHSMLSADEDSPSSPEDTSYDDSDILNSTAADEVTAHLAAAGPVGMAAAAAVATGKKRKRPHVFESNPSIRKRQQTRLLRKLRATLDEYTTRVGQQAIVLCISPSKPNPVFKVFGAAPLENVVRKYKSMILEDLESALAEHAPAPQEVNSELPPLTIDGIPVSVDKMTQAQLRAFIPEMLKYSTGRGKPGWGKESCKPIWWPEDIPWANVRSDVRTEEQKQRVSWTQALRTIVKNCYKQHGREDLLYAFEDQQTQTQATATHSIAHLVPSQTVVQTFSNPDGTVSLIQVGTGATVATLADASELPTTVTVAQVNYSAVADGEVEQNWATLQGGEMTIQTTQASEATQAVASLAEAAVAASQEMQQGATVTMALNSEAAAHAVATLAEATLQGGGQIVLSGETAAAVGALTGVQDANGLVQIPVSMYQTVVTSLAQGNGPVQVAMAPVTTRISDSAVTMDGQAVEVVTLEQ
Method in brief: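 Endogenous NRF1-driven reporter transcription in transfected HepG2 cells after 24 h treatment. Readout: RT-PCR products, 6-FAM labelled and resolved by capillary electrophoresis; changes fitted both directions relative to DMSO.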

[12] = ATG_NFI_CIS: Attagene CIS-FACTORIAL HepG2 Assay for human Nuclear Factor I (NFI) (AID 2282989); settings: HepG2 cis-regulatory reporter, NFI response element transcription; actives raise or lower the signal
Method in brief: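 Reporter transcripts were measured by RT-PCR with fluorescent primer extension and capillary electrophoresis 24 h post-treatment. HepG2 cells carried transiently transfected cis-regulated reporter constructs reporting endogenous factor activity; gain or loss fitted against DMSO baseline.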

[13] = molecular target: Myc proto-oncogene protein (Homo sapiens) (UniProt P01106); assay: ATG_Myc_CIS: Attagene CIS-FACTORIAL HepG2 Assay for human Myelocytomatosis (Myc) Proto-Oncogene Transcription Factor (AID 2282990); settings: HepG2, Attagene cis-reporter transcription factor activity; actives raise or lower the signal
Sequence of Myc proto-oncogene protein (Homo sapiens) (P01106 whole entry, looked up): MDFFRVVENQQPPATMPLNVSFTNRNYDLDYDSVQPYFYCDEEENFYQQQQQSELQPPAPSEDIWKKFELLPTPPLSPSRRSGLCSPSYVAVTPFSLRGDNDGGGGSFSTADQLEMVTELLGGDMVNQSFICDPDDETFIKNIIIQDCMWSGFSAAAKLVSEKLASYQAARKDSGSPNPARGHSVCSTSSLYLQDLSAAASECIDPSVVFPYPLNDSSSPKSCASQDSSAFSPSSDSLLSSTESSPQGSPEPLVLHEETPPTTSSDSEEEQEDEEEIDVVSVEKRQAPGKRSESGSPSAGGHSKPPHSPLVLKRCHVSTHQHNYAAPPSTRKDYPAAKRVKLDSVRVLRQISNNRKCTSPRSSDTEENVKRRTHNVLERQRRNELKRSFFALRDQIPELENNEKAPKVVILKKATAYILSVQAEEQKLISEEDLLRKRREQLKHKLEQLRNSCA
Method in brief: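 HepG2 cells transiently transfected with multiple cis-promoter-driven reporter transcription units, so endogenous TF activity is read. After 24 h compound exposure, reporter mRNA was quantified by RT-PCR, 6-FAM labelling, HpaI digestion and capillary electrophoresis; bidirectional fit versus DMSO.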

[14] = ATG_NRF2_ARE_CIS: Attagene CIS-FACTORIAL HepG2 Assay for human Nuclear Factor Erythroid 2 Related Factor 2 (NFR2) response to Antioxidant Response Elements (ARE) (AID 2282992); settings: HepG2 Attagene ARE/NRF2 reporter, transcription factor activity; actives raise or lower the signal
Method in brief: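 Endogenous transcription factor activity in human liver HepG2 cells is tracked via a cis-element-driven reporter within a multiplexed set. mRNA induction is read by RT-PCR and capillary electrophoresis after 24 h, with DMSO as baseline.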

[15] = ATG_Oct_MLP_CIS: Attagene CIS-FACTORIAL HepG2 Assay for human Octamer-Binding Transcription Factor (Oct) (AID 2282993); settings: HepG2 Attagene cis-factorial Oct reporter, mRNA; actives raise or lower the signal
Method in brief: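 Readout is reporter transcript level from RT-PCR with fluorescent primer extension and capillary electrophoresis, fitted in both directions against DMSO. Transfected HepG2 reporter units report endogenous factor activity after 24 h dosing.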

[16] = molecular target: Cellular tumor antigen p53 (Homo sapiens) (UniProt P04637); assay: ATG_p53_CIS: Attagene CIS-FACTORIAL HepG2 Assay for human p53 Transcription Factor (AID 2282994); settings: HepG2 p53 cis-element reporter, Attagene mRNA; actives raise or lower the signal
Sequence of Cellular tumor antigen p53 (Homo sapiens) (P04637 whole entry, looked up, the tested form may be a part): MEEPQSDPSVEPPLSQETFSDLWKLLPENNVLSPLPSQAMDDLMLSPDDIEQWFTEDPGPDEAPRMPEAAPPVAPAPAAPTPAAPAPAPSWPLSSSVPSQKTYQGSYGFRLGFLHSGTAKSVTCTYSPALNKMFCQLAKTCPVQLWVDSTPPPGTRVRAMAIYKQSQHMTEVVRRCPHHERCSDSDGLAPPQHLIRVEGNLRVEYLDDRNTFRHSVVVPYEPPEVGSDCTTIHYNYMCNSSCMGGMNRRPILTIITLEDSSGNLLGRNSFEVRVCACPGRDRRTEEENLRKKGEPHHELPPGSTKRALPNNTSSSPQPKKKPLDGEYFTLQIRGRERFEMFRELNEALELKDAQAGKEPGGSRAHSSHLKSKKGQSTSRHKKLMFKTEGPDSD
Method in brief: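 Steps: transfect HepG2 with multiplexed cis reporter constructs; dose chemicals 24 h; extract RNA, reverse-transcribe, PCR-amplify reporter sequences; FAM-label, HpaI-digest, resolve fragments by CE. Activity fitted both directions relative to DMSO.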

[17] = molecular target: Nuclear receptor subfamily 1 group I member 2 (Homo sapiens) (UniProt O75469); assay: ATG_PXR_TRANS: Attagene TRANS-FACTORIAL HepG2 Assay for human Pregnane X Receptor (PXR) (AID 2283008; active = hit-call score of the fitted dose curve at least 0.9, where 1 is the maximum)
Sequence of Nuclear receptor subfamily 1 group I member 2 (Homo sapiens) (O75469 whole entry, looked up, the tested form may be a part): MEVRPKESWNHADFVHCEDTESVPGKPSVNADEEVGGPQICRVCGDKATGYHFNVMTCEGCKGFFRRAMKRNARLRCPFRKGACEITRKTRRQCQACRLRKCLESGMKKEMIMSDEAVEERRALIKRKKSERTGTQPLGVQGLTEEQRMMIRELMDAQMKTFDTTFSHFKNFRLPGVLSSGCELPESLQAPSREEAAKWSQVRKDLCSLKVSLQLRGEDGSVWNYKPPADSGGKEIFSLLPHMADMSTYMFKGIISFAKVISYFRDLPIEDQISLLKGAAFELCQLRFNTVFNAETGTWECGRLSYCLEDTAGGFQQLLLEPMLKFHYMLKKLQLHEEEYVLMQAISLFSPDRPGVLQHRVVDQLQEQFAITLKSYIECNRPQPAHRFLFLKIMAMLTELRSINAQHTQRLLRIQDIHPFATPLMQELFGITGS
Method in brief: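 HepG2 transfected (FuGene 6) with GAL4-UAS reporter units + PXR-Gal4 chimera; dosed 24 h. Total RNA → oligo(dT) RT → PCR → 6-FAM primer extension → HpaI cut → CE. Gain-of-signal vs DMSO.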

[18] = ATG_XTT_Cytotoxicity: Cytotoxicity Assessment in the Attagene TRANS-FACTORIAL HepG2 Assay (AID 2283584; active = hit-call score of the fitted dose curve at least 0.9, where 1 is the maximum)
Method in brief: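 Cells: human HepG2, transiently transfected with MRTU reporter constructs. Exposure 24 h. Readout: XTT, cell number. Baseline/neg ctrl DMSO; loss-of-signal scored.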

Measured: outcome

Cc1ccccc1S(N)(=O)=O
inactive: all assays above
